Measured values from PubChem BioAssay AID1894 (NMMLSC, 2009).
In all, about 5,900 compounds went through this assay and about 100 (1.7%) were called active. The full list was thinned out, with actives kept by preference. A number with no mark means an inactive call.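 How the source made its calls: active means binding response below 72% of control, or above a set upper limit, though filed actives all read lower; inactive means the rest.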

Biological target: Mitogen-activated protein kinase kinase kinase 3 (Homo sapiens) (UniProt Q99759)
Sequence (Q99759 whole entry, looked up): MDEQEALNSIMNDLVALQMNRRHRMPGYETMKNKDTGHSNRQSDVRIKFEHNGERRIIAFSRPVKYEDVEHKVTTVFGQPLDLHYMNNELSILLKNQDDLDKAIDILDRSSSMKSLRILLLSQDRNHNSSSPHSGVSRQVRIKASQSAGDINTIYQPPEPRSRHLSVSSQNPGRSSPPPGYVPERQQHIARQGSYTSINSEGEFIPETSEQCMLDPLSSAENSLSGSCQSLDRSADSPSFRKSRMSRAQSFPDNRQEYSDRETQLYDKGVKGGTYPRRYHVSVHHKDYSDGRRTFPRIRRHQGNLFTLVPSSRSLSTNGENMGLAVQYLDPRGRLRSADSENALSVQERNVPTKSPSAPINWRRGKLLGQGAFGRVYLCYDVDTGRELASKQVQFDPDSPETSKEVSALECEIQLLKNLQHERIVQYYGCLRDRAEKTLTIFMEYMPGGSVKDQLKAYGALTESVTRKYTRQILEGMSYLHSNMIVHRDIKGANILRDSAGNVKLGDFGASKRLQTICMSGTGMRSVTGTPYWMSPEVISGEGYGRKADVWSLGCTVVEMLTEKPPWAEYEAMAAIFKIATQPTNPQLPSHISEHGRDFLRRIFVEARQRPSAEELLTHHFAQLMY
Assay: blockers of MEK5-MEKK3 PB1 association – biochemical, bead multiplex flow cytometry, single concentration, wildtype, confirmation (AID 1894);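 further: 100% = DMSO only wells and 0% = binding blocked by excess unlabeled MEK5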
Conditions: Alexa488-MEK5 binding to MEKK3, at 10 µM, active compounds read low

Compound	binding response (% of control)
COc1ccc(CCn2c(NN=C3CCCC3)nc3c2c(=O)[nH]c(=O)n3C)cc1	106%
O=C(O)CCCC(=O)Nc1ccc(Oc2cccc(C(F)(F)F)c2)nc1	105%
CC1(C)Cc2cccc(OCC(=O)N3CCN(c4ccc([N+](=O)[O-])cc4)CC3)c2O1	103%
C/C(=N\NC(=O)CNC(=O)C(c1ccccc1)c1ccccc1)c1ccc(C)cc1	108%
Cc1cccc(OCCNC(=O)CSc2ccc(C(F)(F)F)cc2[N+](=O)[O-])c1	104%
COc1cc(NC(=S)NCc2ccco2)c(OC)cc1Cl	104%
CCOc1ccc(S(=O)(=O)N(CC(=O)O)c2ccccc2)cc1	106%
Cc1c(S(=O)(=O)NCc2ccccc2)c(=O)n(C)c(=O)n1C	101%
c1ccc(CN2CCC(N=C3NN=C(c4ccc5c(c4)OCCO5)CS3)CC2)cc1	117%
Cc1ccc(S(=O)(=O)NC(=O)N2CCCC(C)(C)C2)cc1	98%
CN1C(=O)/C(=C\c2ccc(-c3ccccc3)o2)SC1=S	70% (active)
COc1ccccc1N1CCN(CCCCOc2ccc(F)cc2)CC1	103%
Cc1ccc(C(=O)NC(=S)Nc2ccc3[nH]c(=O)[nH]c3c2)cc1C	100%
Cc1cc(Cl)ccc1OCc1nc(-c2ccncc2)no1	79%
COc1ccccc1CC(=O)Nc1ccc([N+](=O)[O-])cc1OC	98%
CCn1c(NC(=O)c2ccccc2)c(-c2cccs2)c(=O)c2ccccc21	101%
CNC(C)C#Cc1ccc2sc3cc(OC)c(OC)cc3c(=O)c2c1 (configuration not stated)	104%
COc1ccc(CC(=O)N2N=C(C)CC2(O)C(F)(F)F)cc1 (configuration not stated)	98%
C#CCOCCOCCOCCNc1nc(N2CCN(C(=O)C([C@@H](C)CC)n3cc(C(N)COC(=O)C(F)(F)F)nn3)CC2)nc(N2CCN(C(=O)[C@H](CCCCN)n3cc(C(N)CC(C)C)nn3)CC2)n1 (some centres not stated)	106%
C=CCN1C=C2C(=O)C(C)(OC(=O)CCc3ccccc3)C(=O)C=C2C=C1c1ccc(C#N)cc1 (configuration not stated)	103%
CCc1ccc2nc(Nc3ncc(C(C)=O)c(C)n3)nc(C)c2c1	102%
COc1cccc(OC)c1C(=O)Nc1ccc(Cc2ccncc2)cc1	101%
O=C(NCCCN1CCCCCC1)c1ccc(N2CCCC2=O)cc1	110%

Compound	binding response (% of control)
CC(C)C(=O)N1c2ccccc2NC2=C(C(=O)CCC2)C1c1ccc(N(C)C)cc1 (configuration not stated)	106%
COc1ccc(-c2[nH]ncc2CN(C)Cc2c(C)n[nH]c2C)c(OC)c1	109%
CCN1CCN(c2nc(Nc3cc(OC)ccc3OC)nc(Nc3cc(OC)ccc3OC)n2)CC1	106%
COc1ccc(CCNC(=O)CSc2nnc3ccc(-c4ccncc4)nn23)cc1	105%
COc1cccc(/C=N\NC(=O)C2=NNC(=O)C2C)c1O (configuration not stated)	100%
Cc1nc2cc(S(=O)(=O)C(F)(F)F)ccc2s1	101%
Cc1c(CN2CCC(CO)(CCOc3ccccc3)CC2)[nH]c2ccc(Cl)cc12	112%
O=C(O)c1cc(Cl)c(Cl)cc1C(=O)Nc1cccc2ncccc12	102%
Cc1cc2cc(CNC(=O)c3cccs3)ccc2[nH]1	77%
O=C1Nc2ccc(Br)cc2/C1=N/N=C/C1=C(N2CCOCC2)C(=C\c2ccccc2)/CC1	54% (active)
O=C(OCC1O[C@@H](OC(=O)c2cc(O)c(O)c(O)c2)[C@@H](OC(=O)c2cc(O)c(O)c(O)c2)[C@@H](OC(=O)c2cc(O)c(O)c(O)c2)[C@@H]1OC(=O)c1cc(O)c(O)c(O)c1)c1cc(O)c(O)c(O)c1 (some centres not stated)	1% (active)
C/C=C/c1ccc(OCCCCN2CCC(C)CC2)c(OC)c1	103%
O=C(NCCCN1CCCCCC1)C1CC(=O)N(C2CCCC2)C1 (configuration not stated)	2% (active)
C=CCn1c(P(C)(=O)O)nc2ccccc21	97%
O=C(O)C1CCN(c2ccc([N+](=O)[O-])cc2[N+](=O)[O-])CC1	102%
COc1ccc(C2CC(c3cccs3)=NN2c2nc(C)c(C(C)=O)s2)cc1OC (configuration not stated)	97%
Fc1ccc(-c2ccc(CNCc3ccccn3)o2)cc1Cl	103%
O=C(NC1CCN(Cc2ccccc2)CC1)c1cc(Br)c(Br)[nH]1	110%
Cc1cnc(NC(=O)Cn2cnc3c2c(=O)n(C)c(=O)n3C)s1	97%
Cc1ccc(N2C(=O)CC(N3CCSCC3)C2=O)c(C)c1 (configuration not stated)	102%
CN(CC(=O)Nc1cccc(F)c1)CC(=O)Nc1cccc([N+](=O)[O-])c1	103%
c1ccc2c(c1)C(=NC1CCCCC1)NC2=NC1CCCCC1	104%
COc1ccc(SC[C@H](Cc2ccccc2)N2CCN(CCc3ccccc3)CCC2=O)cc1	107%

Compound	binding response (% of control)
CN(C)CC(O)COc1ccc(C(C)(C)c2ccc(OCC(O)CN(C)C)cc2)cc1 (configuration not stated)	111%
COc1ccccc1N=C(C)C1=C(O)COC1=O	102%
COc1cc2c(cc1OC)CN(C(=O)c1ccc(S(=O)(=O)N3CCCCCC3)cc1)CC2	100%
Cc1nn(-c2ccccc2)c(C)c1NC(=O)CCl	97%
CCOc1ccc(S(=O)(=O)NCCCn2ccnc2)cc1NC(C)=O	97%
Cc1no[n+]([O-])c1COc1ccccc1/C=C1\NC(=S)NC1=O	101%
Cc1noc(C)c1S(=O)(=O)N(C)Cc1ccccc1	103%
Cn1c(=NC(=O)CSCC(=O)N2CCOCC2)sc2ccccc21	86%
Cc1cc(C)nc(-n2ncc3c2CC(c2ccc(C(C)C)cc2)CC3=O)n1 (configuration not stated)	99%
C#CCOCCOCCOCCNc1nc(N2CCN(C(=O)[C@H](CCCCN)n3cc([C@@H](N)C(C)CC)nn3)CC2)nc(N2CCN(C(=O)[C@H](Cc3ccc(O)cc3)n3cc([C@@H](N)C(C)CC)nn3)CC2)n1 (some centres not stated)	109%
COC(=O)c1c(NC(=O)COC(=O)[C@@H](NS(=O)(=O)c2ccccc2)C(C)C)sc2c1CCC2	102%
CCOC(=O)c1c(Cc2ccc(Cl)cc2)c[nH]c1C	107%
c1ccc(Nc2nc(N3CCOCC3)c3ccccc3n2)cc1	106%
FC(F)(F)c1nc(-c2ccccc2)ncc1-c1nnnn1-c1ccccc1	100%
COc1ccc(N2CCN(Cc3nnc(-c4ccccc4)o3)CC2)cc1	96%
CC1(C)OC(=O)N2CCc3ccccc3C21C (configuration not stated)	104%
Cn1c(C(=O)NCCCN2CCCCC2)cc2sccc21	109%
CCN(CC)C(=O)CC(c1ccc2c(c1)OCO2)c1c(OC)cc(OC)c2c(-c3ccccc3)cc(=O)oc12 (configuration not stated)	103%
C[C@H]1CCC(=O)N([C@H](CSc2ccccc2)Cc2ccccc2)CC1	108%
CCOC(=O)c1cc2occc2n1CC(=O)N1CCN(C(=O)c2ccco2)CC1	95%
Cc1cccc(CSc2nnc(C)c(=O)n2N)c1	103%
O=C(O)/C(=C/c1cccnc1)NC(=O)c1ccccc1	104%
Cc1[nH]c2ccc(S(N)(=O)=O)cc2c1C	100%

Compound	binding response (% of control)
COc1ccc(NC(=O)Cn2nnc(C(=O)NCCc3ccc(OC)c(OC)c3)c2N)cc1	102%
CCO[C@H]1OC(C(=O)N2CCOCC2)=C[C@@H](c2ccc3c(c2)OCO3)[C@@H]1CCCO	104%
O=C(CN1CCN(C(=O)c2ccco2)CC1)Nc1ccc(Cl)c(C(F)(F)F)c1	104%
CCOC(=O)C(NS(=O)(=O)c1ccc(C)cc1)(C(F)(F)F)P(=O)(OCC(C)C)OCC(C)C (configuration not stated)	94%
CCOc1cc(C2C(C(=O)OC)=CN(C3CCCC3)C=C2C(=O)OC)cc(Br)c1O	109%
C=CCn1c(=S)sc2c(=O)[nH]c(C)nc21	107%
COc1ccc(S(=O)(=O)Nc2ccc3oc(C)c(C(C)=O)c3c2)cc1	100%
O=c1[nH]c(=S)[nH]c2[nH]c(=S)[nH]c12	100%
CC(C)CC(=O)NC(=S)Nc1cc(C(=O)O)ccc1Cl	104%
CC1CCN(C2=NC(=O)/C(=C/c3cn[nH]c3-c3ccccc3)S2)CC1	91%
Cn1c(SCc2nc3ccccc3s2)nnc1-c1ccc2c(c1)OCO2	98%
CN(C)c1ccc(/C=C2\NC(=S)N(Cc3ccccc3)C2=O)cc1	99%
Cc1ccccc1CCN(CC(=O)NC1CCCCC1)C(=O)c1csnn1	97%
COc1cccc(Nc2ncccc2C(=O)O)c1	101%
Cc1ccc(Nc2nc(CSc3nnc(-c4ccncc4)n3-c3ccccc3C)cs2)cc1	103%
CN1CCN(/N=C/c2ccc(C#N)cc2)CC1	86%
O=C1C=CC(=O)N1c1ccc(N2CCCCC2)cc1	100%
CCOC(=O)N1CCN(CC(=O)n2c(C)c(C)c3ccccc32)CC1	97%
N/C(=N\OS(=O)(=O)c1cccc([N+](=O)[O-])c1)c1ccncc1	104%
N=c1c2c(-c3ccccc3)c(-c3ccccc3)n(Cc3ccccc3)c2ncn1CCCO	110%
Cc1ccccc1-c1ccc(Nc2ccc(C(=O)N3CCOCC3)cc2)nn1	102%
COc1cccc(NC(=S)NCc2ccccn2)c1	96%
CCOc1nnc(C)c2c(C)n(-c3cccc(Cl)c3)nc12	91%
